Experiments:
Experiment in all cases: DAPPL (digital affinity profiling via proximity ligation, sequencing); 10 mM Tris-HCl pH 7.5, 50 mM NaCl, 1 mM DTT, 4% glycerol, room temperature, 30 min; GST-TFs on glutathione beads, 16-mer random dsDNA library, 0.1% formaldehyde crosslink after washing; high values mean tight binding
Conditions in all cases: protein: recombinant; tags: N-terminal GST; dsDNA, one strand shown
ERF = biological target: T1, ERF (Homo sapiens, UniProt P50548 1-548)
T1 sequence: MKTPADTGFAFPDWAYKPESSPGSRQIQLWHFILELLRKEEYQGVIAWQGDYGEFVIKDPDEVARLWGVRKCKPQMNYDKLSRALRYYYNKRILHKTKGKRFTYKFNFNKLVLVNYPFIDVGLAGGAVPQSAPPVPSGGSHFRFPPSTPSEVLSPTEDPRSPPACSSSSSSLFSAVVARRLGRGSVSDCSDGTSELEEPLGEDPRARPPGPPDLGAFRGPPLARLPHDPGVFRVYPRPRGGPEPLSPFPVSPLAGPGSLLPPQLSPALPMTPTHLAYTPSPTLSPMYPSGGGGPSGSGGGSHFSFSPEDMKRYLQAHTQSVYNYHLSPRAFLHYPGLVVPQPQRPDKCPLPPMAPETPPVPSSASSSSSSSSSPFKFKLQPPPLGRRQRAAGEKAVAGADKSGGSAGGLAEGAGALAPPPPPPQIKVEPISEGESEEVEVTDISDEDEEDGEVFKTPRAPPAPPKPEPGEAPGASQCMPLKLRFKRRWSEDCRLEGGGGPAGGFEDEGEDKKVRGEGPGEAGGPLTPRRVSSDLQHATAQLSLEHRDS
In short: (§1)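 Binding signal is each hexamer's read frequency for a factor divided by its frequency in the tag-only sample. The factors were GST-fused human transcription factors from yeast, captured on glutathione beads, DNA-barcoded and pooled with that sample. Pools were incubated with 200 nmole of a random double-stranded 16-mer DNA library in Tris/NaCl/DTT/glycerol buffer at room temperature for 30 min, then washed, crosslinked with 0.1% formaldehyde, proximity-ligated with BsaI/T4 ligase (1 h, 37 °C), PCR-amplified and sequenced on an Illumina NextSeq500.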

ETV3L = biological target: T2, ETV3L (Homo sapiens, UniProt Q6ZN32 1-361)
T2 sequence: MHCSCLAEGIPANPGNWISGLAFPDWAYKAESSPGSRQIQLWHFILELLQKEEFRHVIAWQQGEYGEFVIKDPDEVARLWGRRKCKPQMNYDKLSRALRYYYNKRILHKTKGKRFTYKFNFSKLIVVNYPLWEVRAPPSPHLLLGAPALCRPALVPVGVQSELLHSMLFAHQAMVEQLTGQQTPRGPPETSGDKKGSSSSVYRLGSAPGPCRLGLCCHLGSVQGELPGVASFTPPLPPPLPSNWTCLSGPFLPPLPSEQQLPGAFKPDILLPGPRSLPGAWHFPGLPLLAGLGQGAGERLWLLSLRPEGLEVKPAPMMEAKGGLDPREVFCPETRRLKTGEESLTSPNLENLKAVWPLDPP
In short: as §1

ETS2 = biological target: T3, ETS2 (Homo sapiens, UniProt P15036 1-469)
T3 sequence: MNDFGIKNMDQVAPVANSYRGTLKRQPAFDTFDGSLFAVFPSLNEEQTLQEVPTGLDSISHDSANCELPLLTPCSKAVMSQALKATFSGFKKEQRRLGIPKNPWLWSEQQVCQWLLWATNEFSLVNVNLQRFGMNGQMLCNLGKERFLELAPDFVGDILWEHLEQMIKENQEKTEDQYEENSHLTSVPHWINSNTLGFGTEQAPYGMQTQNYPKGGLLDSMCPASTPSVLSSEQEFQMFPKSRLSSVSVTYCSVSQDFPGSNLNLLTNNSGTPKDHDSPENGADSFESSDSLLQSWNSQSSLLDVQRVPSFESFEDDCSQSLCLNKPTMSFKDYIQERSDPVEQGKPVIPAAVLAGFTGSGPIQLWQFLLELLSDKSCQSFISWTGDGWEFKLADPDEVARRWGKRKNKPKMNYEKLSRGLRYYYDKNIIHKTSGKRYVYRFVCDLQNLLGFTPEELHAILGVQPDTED
In short: as §1

SPDEF = biological target: T4, SPDEF (Homo sapiens, UniProt O95238 1-335)
T4 sequence: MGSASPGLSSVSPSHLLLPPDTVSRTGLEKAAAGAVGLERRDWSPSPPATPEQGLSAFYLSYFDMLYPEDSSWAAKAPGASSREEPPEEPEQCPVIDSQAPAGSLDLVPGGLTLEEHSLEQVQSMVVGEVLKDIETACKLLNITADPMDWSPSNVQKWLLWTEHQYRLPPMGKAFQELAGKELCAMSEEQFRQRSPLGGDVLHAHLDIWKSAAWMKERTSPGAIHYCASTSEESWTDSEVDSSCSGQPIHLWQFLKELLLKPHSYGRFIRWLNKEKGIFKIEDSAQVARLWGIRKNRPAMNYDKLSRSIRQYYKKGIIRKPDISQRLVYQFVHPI
In short: as §1

ETV7 = biological target: T5, ETV7 (Homo sapiens, UniProt Q9Y603 1-341)
T5 sequence: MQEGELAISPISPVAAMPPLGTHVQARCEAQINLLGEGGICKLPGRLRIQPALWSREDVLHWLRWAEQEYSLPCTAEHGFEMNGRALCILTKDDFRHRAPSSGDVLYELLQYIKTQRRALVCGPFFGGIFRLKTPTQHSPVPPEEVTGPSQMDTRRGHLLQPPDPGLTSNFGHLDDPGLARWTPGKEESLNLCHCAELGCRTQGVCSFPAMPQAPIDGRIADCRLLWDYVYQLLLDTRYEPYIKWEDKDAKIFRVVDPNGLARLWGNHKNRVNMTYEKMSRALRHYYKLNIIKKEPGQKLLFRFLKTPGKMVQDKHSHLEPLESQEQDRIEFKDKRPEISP
In short: as §1

ELF5 = biological target: T6, ELF5 (Homo sapiens, UniProt Q9UKW6-2 1-255)
T6 sequence: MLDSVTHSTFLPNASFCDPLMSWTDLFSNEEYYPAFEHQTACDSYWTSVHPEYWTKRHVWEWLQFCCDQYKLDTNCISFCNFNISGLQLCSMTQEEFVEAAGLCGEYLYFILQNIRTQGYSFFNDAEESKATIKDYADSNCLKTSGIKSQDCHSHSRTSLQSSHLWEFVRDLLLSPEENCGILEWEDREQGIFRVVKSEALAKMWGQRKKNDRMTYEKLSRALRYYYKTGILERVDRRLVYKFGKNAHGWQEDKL
In short: as §1

ETV3 = biological target: T7, ETV3 (Homo sapiens, UniProt P41162-2 1-143)
T7 sequence: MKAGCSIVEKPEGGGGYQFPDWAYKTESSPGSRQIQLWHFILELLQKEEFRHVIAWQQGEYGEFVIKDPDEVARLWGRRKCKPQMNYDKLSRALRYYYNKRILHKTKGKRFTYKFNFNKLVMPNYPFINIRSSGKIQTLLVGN
In short: as §1

ETV6 = ETV6 (Homo sapiens, UniProt P41212 1-452)
In short: as §1

Chain of ETV6 (P41212 whole entry): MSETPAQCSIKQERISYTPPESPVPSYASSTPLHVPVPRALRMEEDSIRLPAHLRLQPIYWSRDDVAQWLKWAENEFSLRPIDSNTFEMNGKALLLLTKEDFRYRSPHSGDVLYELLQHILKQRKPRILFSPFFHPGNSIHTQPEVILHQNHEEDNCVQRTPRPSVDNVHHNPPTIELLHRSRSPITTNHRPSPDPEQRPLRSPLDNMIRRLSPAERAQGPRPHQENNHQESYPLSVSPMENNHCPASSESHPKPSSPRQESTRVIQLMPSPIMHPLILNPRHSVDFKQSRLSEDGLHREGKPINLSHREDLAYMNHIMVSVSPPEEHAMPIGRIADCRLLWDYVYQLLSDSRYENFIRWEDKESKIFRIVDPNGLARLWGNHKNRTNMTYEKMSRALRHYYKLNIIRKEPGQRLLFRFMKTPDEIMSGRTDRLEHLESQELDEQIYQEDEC

Sequence	binding signal (ERF)	binding signal (ETV3L)	binding signal (ETS2)	binding signal (SPDEF)	binding signal (ETV7)	binding signal (ELF5)	binding signal (ETV3)	binding signal (ETV6)
CCCTCA	1.18 fold enrichment (6-mer frequency, TF over GST control)	1.18 fold enrichment (6-mer frequency, TF over GST control)	1.14 fold enrichment (6-mer frequency, TF over GST control)	1.2 fold enrichment (6-mer frequency, TF over GST control)	1.07 fold enrichment (6-mer frequency, TF over GST control)	1.14 fold enrichment (6-mer frequency, TF over GST control)	1.12 fold enrichment (6-mer frequency, TF over GST control)	1.09 fold enrichment (6-mer frequency, TF over GST control)
TGCACA	1.22 fold enrichment (6-mer frequency, TF over GST control)	1.13 fold enrichment (6-mer frequency, TF over GST control)	1.06 fold enrichment (6-mer frequency, TF over GST control)	1.21 fold enrichment (6-mer frequency, TF over GST control)	1.02 fold enrichment (6-mer frequency, TF over GST control)	1.07 fold enrichment (6-mer frequency, TF over GST control)	1.18 fold enrichment (6-mer frequency, TF over GST control)	1.06 fold enrichment (6-mer frequency, TF over GST control)
CTTACC	1.19 fold enrichment (6-mer frequency, TF over GST control)	1.16 fold enrichment (6-mer frequency, TF over GST control)	1.29 fold enrichment (6-mer frequency, TF over GST control)	1.39 fold enrichment (6-mer frequency, TF over GST control)	1.29 fold enrichment (6-mer frequency, TF over GST control)	1.39 fold enrichment (6-mer frequency, TF over GST control)	1.22 fold enrichment (6-mer frequency, TF over GST control)	1.19 fold enrichment (6-mer frequency, TF over GST control)
TGTTGA	1.13 fold enrichment (6-mer frequency, TF over GST control)	1.17 fold enrichment (6-mer frequency, TF over GST control)	1.11 fold enrichment (6-mer frequency, TF over GST control)	1.23 fold enrichment (6-mer frequency, TF over GST control)	1.18 fold enrichment (6-mer frequency, TF over GST control)	1.08 fold enrichment (6-mer frequency, TF over GST control)	1.11 fold enrichment (6-mer frequency, TF over GST control)	1.01 fold enrichment (6-mer frequency, TF over GST control)
CGGTTC	1.21 fold enrichment (6-mer frequency, TF over GST control)	1.17 fold enrichment (6-mer frequency, TF over GST control)	1.21 fold enrichment (6-mer frequency, TF over GST control)	1.63 fold enrichment (6-mer frequency, TF over GST control)	1.17 fold enrichment (6-mer frequency, TF over GST control)	1.33 fold enrichment (6-mer frequency, TF over GST control)	1.3 fold enrichment (6-mer frequency, TF over GST control)	1.4 fold enrichment (6-mer frequency, TF over GST control)
AATGGG	1.16 fold enrichment (6-mer frequency, TF over GST control)	1.15 fold enrichment (6-mer frequency, TF over GST control)	1.19 fold enrichment (6-mer frequency, TF over GST control)	1.12 fold enrichment (6-mer frequency, TF over GST control)	1.2 fold enrichment (6-mer frequency, TF over GST control)	1.2 fold enrichment (6-mer frequency, TF over GST control)	1.19 fold enrichment (6-mer frequency, TF over GST control)	1.2 fold enrichment (6-mer frequency, TF over GST control)
CACTGC	1.38 fold enrichment (6-mer frequency, TF over GST control)	1.59 fold enrichment (6-mer frequency, TF over GST control)	1.4 fold enrichment (6-mer frequency, TF over GST control)	1.42 fold enrichment (6-mer frequency, TF over GST control)	1.42 fold enrichment (6-mer frequency, TF over GST control)	1.23 fold enrichment (6-mer frequency, TF over GST control)	1.26 fold enrichment (6-mer frequency, TF over GST control)	1.41 fold enrichment (6-mer frequency, TF over GST control)
CACTAT	1.2 fold enrichment (6-mer frequency, TF over GST control)	1.18 fold enrichment (6-mer frequency, TF over GST control)	1.25 fold enrichment (6-mer frequency, TF over GST control)	1.18 fold enrichment (6-mer frequency, TF over GST control)	1.29 fold enrichment (6-mer frequency, TF over GST control)	1.15 fold enrichment (6-mer frequency, TF over GST control)	1.2 fold enrichment (6-mer frequency, TF over GST control)	1.14 fold enrichment (6-mer frequency, TF over GST control)
TGTAAA	1.23 fold enrichment (6-mer frequency, TF over GST control)	1.22 fold enrichment (6-mer frequency, TF over GST control)	1.24 fold enrichment (6-mer frequency, TF over GST control)	1.16 fold enrichment (6-mer frequency, TF over GST control)	1.13 fold enrichment (6-mer frequency, TF over GST control)	1.1 fold enrichment (6-mer frequency, TF over GST control)	1.2 fold enrichment (6-mer frequency, TF over GST control)	1.03 fold enrichment (6-mer frequency, TF over GST control)
TGTCAC	1.13 fold enrichment (6-mer frequency, TF over GST control)	1.21 fold enrichment (6-mer frequency, TF over GST control)	1.26 fold enrichment (6-mer frequency, TF over GST control)	1.09 fold enrichment (6-mer frequency, TF over GST control)	1.29 fold enrichment (6-mer frequency, TF over GST control)	1.11 fold enrichment (6-mer frequency, TF over GST control)	1.08 fold enrichment (6-mer frequency, TF over GST control)	1.1 fold enrichment (6-mer frequency, TF over GST control)
ATTACG	1.15 fold enrichment (6-mer frequency, TF over GST control)	1.15 fold enrichment (6-mer frequency, TF over GST control)	1.29 fold enrichment (6-mer frequency, TF over GST control)	1.21 fold enrichment (6-mer frequency, TF over GST control)	1.12 fold enrichment (6-mer frequency, TF over GST control)	1.12 fold enrichment (6-mer frequency, TF over GST control)	1.22 fold enrichment (6-mer frequency, TF over GST control)	1.23 fold enrichment (6-mer frequency, TF over GST control)

— PMC7862700, “An all-to-all approach to the identification of sequence-specific readers for epigenetic DNA modifications on cytosine”
